Laboratory results as given in PubChem BioAssay (NCI).
This is part of a sample that, as a whole, favours compounds with a hit. Of some 79,000 tested, about 15% had one in any assay. Activity calls are given as the source filed them. No stated cut-off is given here; in the data, active means growth inhibition above about 70%; inactive means the rest.

How the values were obtained:
[1] = NCI Yeast Anticancer Drug Screen. Data for the rad52 strain (AID 147);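 further: 0% = growth of vehicle-treated control cultures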; conditions: S. cerevisiae rad52 mutant growth inhibition, stronger effect = higher value
In short: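 Yeast strain carrying a DNA damage repair alteration was exposed to test compounds. Growth inhibition was measured relative to vehicle-treated controls.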

[2] = NCI Yeast Anticancer Drug Screen. Data for the wt1 strain (AID 149);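 further: 0% = growth of vehicle-treated wt1 cultures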; conditions: S. cerevisiae wt1 strain (SPY 50644) growth inhibition, stronger effect = higher value
In short: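 Compounds are added to wt1 yeast cultures. Growth is then measured. Inhibition is expressed relative to vehicle-treated controls.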

[3] = NCI Yeast Anticancer Drug Screen. Data for the rad50 strain (AID 155);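 further: 0% = growth of vehicle-only cultures of the same strain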; conditions: S. cerevisiae rad50 strain growth inhibition, stronger effect = higher value
In short: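 Inhibition values express reduced yeast growth in compound-treated cultures relative to vehicle-treated controls.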

[4] = NCI Yeast Anticancer Drug Screen. Data for the mec2-1 strain (AID 157); conditions: S. cerevisiae mec2-1 strain, stronger effect = higher value
In short: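 mec2-1 yeast strain, carrying an alteration in DNA damage repair or cell cycle control, was exposed to compounds; growth inhibition was measured relative to vehicle-treated controls.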

[5] = NCI Yeast Anticancer Drug Screen. Data for the sgs1 mgt1 strain (AID 161);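 further: 0% = growth of cultures given vehicle only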; conditions: S. cerevisiae sgs1 mgt1 strain, stronger effect = higher value
In short: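 Growth of a repair-deficient yeast mutant was monitored after compound treatment and expressed as inhibition relative to vehicle-treated cultures.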

[6] = NCI Yeast Anticancer Drug Screen. Data for the CLN2oe strain (AID 163);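 further: 0% = growth of vehicle-only control cultures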; conditions: S. cerevisiae CLN2oe strain, stronger effect = higher value
In short: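 Yeast cells carrying a defined cell-cycle control alteration were exposed to test compounds. Growth inhibition was scored against vehicle-treated control cultures.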

[7] = NCI Yeast Anticancer Drug Screen. Data for the cln2 rad14 strain (AID 165);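 further: 0% = growth equal to vehicle treated cultures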; conditions: S. cerevisiae cln2 rad14 strain, stronger effect = higher value
In short: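 Yeast carrying cln2 and rad14 alterations (cell cycle control and DNA damage repair) were exposed to compounds. Growth inhibition was measured against vehicle-treated controls.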

[8] = NCI Yeast Anticancer Drug Screen. Data for the bub3 strain (AID 167); conditions: S. cerevisiae bub3 mutant strain, stronger effect = higher value
In short: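 Steps: expose the mutant yeast strain to compound; grow alongside vehicle-treated cultures; measure growth; express inhibition against the vehicle cultures.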

[9] = NCI Yeast Anticancer Drug Screen. Data for the wt2 strain (AID 169);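 further: 0% = growth of vehicle-treated yeast cultures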; conditions: S. cerevisiae wt2 strain growth inhibition, stronger effect = higher value
In short: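 Yeast cells were exposed to test compounds, and growth inhibition was measured relative to vehicle-treated controls.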

[10] = NCI Yeast Anticancer Drug Screen. Data for the mlh1 strain (AID 171);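 further: 0% = growth of vehicle-treated control cultures of the same strain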; conditions: S. cerevisiae mlh1 strain growth inhibition, stronger effect = higher value
In short: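 Yeast carrying a defined genetic alteration in DNA damage repair or cell cycle control were exposed to test compounds. Growth inhibition was measured relative to vehicle-treated controls.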

[11] = NCI Yeast Anticancer Drug Screen. Data for the sgs1 strain (AID 173);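 further: 0% = growth of vehicle-only control cultures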; conditions: S. cerevisiae sgs1 mutant, stronger effect = higher value
In short: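 Yeast mutant strains carrying defined defects in DNA damage repair or cell cycle control were exposed to test compounds. Growth inhibition was scored against vehicle-treated controls.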

[12] = NCI Yeast Anticancer Drug Screen. Data for the mlh1 rad18 strain (AID 175); conditions: S. cerevisiae mlh1 rad18 strain growth inhibition, stronger effect = higher value
In short: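 Growth inhibition of the yeast strain was measured after compound exposure and expressed relative to vehicle-treated controls. The strain carries defined defects in DNA damage repair.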

[13] = NCI Yeast Anticancer Drug Screen. Data for the rad18 strain (AID 177); conditions: S. cerevisiae rad18 mutant growth inhibition, stronger effect = higher value
In short: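 Yeast carrying a defined DNA damage repair alteration were exposed to compounds. Growth inhibition was expressed relative to vehicle-treated controls.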

[14] = NCI Yeast Anticancer Drug Screen. Data for the rad50EPP+ strain (AID 151);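 further: 0% = growth of vehicle-treated control cultures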; conditions: S. cerevisiae rad50 mutant strain, stronger effect = higher value
In short: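 Yeast strain carrying rad50 alteration (rad50EPP+) exposed to compounds; growth inhibition measured relative to vehicle-treated controls.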

[15] = NCI Yeast Anticancer Drug Screen. Data for the mgt1 strain (AID 153); conditions: S. cerevisiae mgt1 mutant growth inhibition, stronger effect = higher value
In short: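 Yeast mgt1 strain (DNA repair/cell-cycle alteration panel) exposed to compounds; growth inhibition measured relative to vehicle-treated controls.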

[16] = NCI Yeast Anticancer Drug Screen. Data for the rad14 strain (AID 159);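 further: 0% = growth of vehicle-treated control cultures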; conditions: S. cerevisiae rad14 strain growth inhibition, stronger effect = higher value
In short: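 A mutant yeast strain defective in DNA damage repair is treated with compound; inhibition of its growth is scored against untreated, vehicle-exposed cultures.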

[17] = at 5.0 µM (retest, dose inferred, filed as 0.5)
[18] = at 50.0 µM (retest, dose inferred, filed as 5.0)

Measured: growth inhibition

CCCCN(CCCC)CCC(O)c1cc2c(Cl)cc(Cl)cc2c2cc(C(F)(F)F)ccc12 (centres undefined)
inactive: [1]; at 1.2 µM 1% | [1]; at 3.7 µM 11% | [2]; at 1.2 µM -2% | [2]; at 3.7 µM 0% | [3]; at 1.2 µM 24% | [3]; at 3.7 µM 16% | [3]; [17] 41% | [4]; at 1.2 µM 10% | [4]; at 3.7 µM 8% | [4]; [17] 53% | [5]; [17] 56% | [6]; at 1.2 µM 22% | [6]; at 3.7 µM 20% | [7]; [17] 67% | [8]; at 1.2 µM 10% | [8]; at 3.7 µM 3% | [8]; [17] -17% | [9]; at 1.2 µM -46% | [9]; at 3.7 µM 18% | [10]; at 1.2 µM 14% | [10]; at 3.7 µM 23% | [11]; at 1.2 µM 18% | [11]; at 3.7 µM 18% | [12]; [17] 62% | [13]; at 1.2 µM 26% | [13]; at 3.7 µM 29%
active: [1]; at 11.0 µM 99% | [1]; at 33.0 µM 98% | [1]; at 100.0 µM 96% | [2]; at 11.0 µM 93% | [2]; at 33.0 µM 98% | [2]; at 100.0 µM 96% | [3]; at 11.0 µM 98% | [3]; at 33.0 µM 98% | [3]; [18] 98% | [3]; at 50.0 µM 87.5% | [3]; at 100.0 µM 95% | [4]; at 11.0 µM 98% | [4]; at 33.0 µM 99% | [4]; [18] 98% | [4]; at 50.0 µM 89.7% | [4]; at 100.0 µM 96% | [5]; [18] 97% | [5]; at 50.0 µM 86.5% | [6]; at 11.0 µM 98% | [6]; at 33.0 µM 99% | [6]; at 100.0 µM 95% | [7]; [18] 96% | [7]; at 50.0 µM 85.5% | [8]; at 11.0 µM 97% | [8]; at 33.0 µM 99% | [8]; [18] 96% | [8]; at 50.0 µM 82.7% | [8]; at 100.0 µM 96% | [9]; at 11.0 µM 98% | [9]; at 33.0 µM 96% | [9]; at 100.0 µM 90% | [10]; at 11.0 µM 98% | [10]; at 33.0 µM 99% | [10]; at 100.0 µM 96% | [11]; at 11.0 µM 99% | [11]; at 33.0 µM 99% | [11]; at 100.0 µM 95% | [12]; [18] 97% | [12]; at 50.0 µM 82.8% | [13]; at 11.0 µM 98% | [13]; at 33.0 µM 99% | [13]; at 100.0 µM 94%

O=C(CC(C(=O)O)N1CCOCC1)c1ccccc1 (centres undefined)
active: [1]; at 100.0 µM 73% | [3]; at 100.0 µM 77% | [7]; [17] 81% | [8]; [17] 98% | [9]; at 100.0 µM 71% | [10]; at 100.0 µM 77% | [11]; at 100.0 µM 80% | [13]; at 33.0 µM 80% | [13]; at 100.0 µM 91%
inactive: [1]; at 1.2 µM -1% | [1]; at 3.7 µM -2% | [1]; at 11.0 µM 0% | [1]; at 33.0 µM 32% | [2]; at 1.2 µM -1% | [2]; at 3.7 µM -2% | [2]; at 11.0 µM 0% | [2]; at 33.0 µM 12% | [2]; at 100.0 µM 47% | [14]; at 1.2 µM -2% | [14]; at 3.7 µM -1% | [14]; at 11.0 µM 2% | [14]; at 33.0 µM 12% | [14]; at 100.0 µM 43% | [3]; at 1.2 µM -3% | [3]; at 3.7 µM 1% | [3]; [17] 13% | [3]; at 11.0 µM 2% | [3]; at 33.0 µM 36% | [3]; [18] 65% | [3]; at 50.0 µM 49% | [4]; at 1.2 µM -6% | [4]; at 3.7 µM -11% | [4]; [17] -2% | [4]; at 11.0 µM 2% | [4]; at 33.0 µM 31% | [4]; [18] 41% | [4]; at 50.0 µM 12.4% | [4]; at 100.0 µM 66% | [5]; [17] -6% | [5]; [18] 54% | [5]; at 50.0 µM 3.3% | [6]; at 1.2 µM -4% | [6]; at 3.7 µM -9% | [6]; at 11.0 µM -10% | [6]; at 33.0 µM -2% | [6]; at 100.0 µM 22% | [7]; [18] 17% | [7]; at 50.0 µM -16.2% | [8]; at 1.2 µM -16% | [8]; at 3.7 µM -17% | [8]; at 11.0 µM -8% | [8]; at 33.0 µM 29% | [8]; [18] 60% | [8]; at 50.0 µM 21.3% | [8]; at 100.0 µM 68% | [9]; at 1.2 µM -4% | [9]; at 3.7 µM -3% | [9]; at 11.0 µM 0% | [9]; at 33.0 µM 31% | [10]; at 1.2 µM -3% | [10]; at 3.7 µM -3% | [10]; at 11.0 µM 4% | [10]; at 33.0 µM 37% | [11]; at 1.2 µM 0% | [11]; at 3.7 µM 5% | [11]; at 11.0 µM 19% | [11]; at 33.0 µM 56% | [12]; [17] 10% | [12]; [18] 47% | [12]; at 50.0 µM 47.9% | [13]; at 1.2 µM -1% | [13]; at 3.7 µM 5% | [13]; at 11.0 µM 28%

Clc1ccc(NCNC2Nc3ccccc3N2)cc1Cl
inactive: [1]; at 1.2 µM -1% | [1]; at 3.7 µM -1% | [1]; at 11.0 µM 18% | [14]; at 1.2 µM 8% | [14]; at 3.7 µM 16% | [15]; at 1.2 µM -4% | [15]; at 3.7 µM -3% | [15]; at 11.0 µM 4% | [3]; at 1.2 µM -1% | [3]; at 3.7 µM -3% | [3]; [17] 4% | [3]; at 11.0 µM 17% | [3]; at 50.0 µM 25.6% | [4]; at 1.2 µM 0% | [4]; at 3.7 µM 5% | [4]; [17] -6% | [4]; at 11.0 µM 17% | [4]; at 50.0 µM 9.15% | [16]; at 1.2 µM 0% | [16]; at 3.7 µM 3% | [16]; at 11.0 µM 13% | [5]; [17] 18% | [5]; at 50.0 µM 8.15% | [6]; at 1.2 µM -5% | [6]; at 3.7 µM -13% | [6]; at 11.0 µM -3% | [7]; [17] 20% | [7]; at 50.0 µM -9.7% | [8]; at 1.2 µM 1% | [8]; at 3.7 µM -8% | [8]; [17] 26% | [8]; at 11.0 µM -2% | [8]; at 50.0 µM 10.2% | [9]; at 1.2 µM -4% | [9]; at 3.7 µM -1% | [9]; at 11.0 µM 9% | [10]; at 1.2 µM -2% | [10]; at 3.7 µM 0% | [10]; at 11.0 µM 13% | [11]; at 1.2 µM 1% | [11]; at 3.7 µM 5% | [11]; at 11.0 µM 34% | [12]; [17] 55% | [12]; at 50.0 µM 29.8% | [13]; at 1.2 µM 27% | [13]; at 3.7 µM 65%
active: [1]; at 33.0 µM 97% | [1]; at 100.0 µM 98% | [14]; at 11.0 µM 88% | [14]; at 33.0 µM 98% | [14]; at 100.0 µM 98% | [15]; at 33.0 µM 85% | [15]; at 100.0 µM 99% | [3]; at 33.0 µM 93% | [3]; [18] 99% | [3]; at 100.0 µM 98% | [4]; at 33.0 µM 93% | [4]; [18] 99% | [4]; at 100.0 µM 98% | [16]; at 33.0 µM 96% | [16]; at 100.0 µM 99% | [5]; [18] 99% | [6]; at 33.0 µM 89% | [6]; at 100.0 µM 98% | [7]; [18] 83% | [8]; at 33.0 µM 91% | [8]; [18] 99% | [8]; at 100.0 µM 99% | [9]; at 33.0 µM 91% | [9]; at 100.0 µM 98% | [10]; at 33.0 µM 71% | [10]; at 100.0 µM 99% | [11]; at 33.0 µM 92% | [11]; at 100.0 µM 99% | [12]; [18] 98% | [13]; at 11.0 µM 92% | [13]; at 33.0 µM 96% | [13]; at 100.0 µM 98%
